Screens as filed in PubChem.
An excerpt weighted towards active compounds, which were near 21% of everything screened.
IL1B secr inh: inhibitors of inflammasome signaling (IL-1 beta secretion). THP-1 LPS/ATP IL-1B secretion, AlphaLISA, 16 h; active compounds read low. activity change, % at 57.5 µM. 360,000 tested, 4.7% active; in the data active means activity change below about -50%; inconclusive means mostly about -30% to -49%
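THP-1 cells pretreated 1 hr with compounds (up to 57.5 uM final), then stimulated with LPS (250 ng/mL final) plus ATP (1.25 mM final); secreted IL-1B measured by AlphaLISA after 16 hr, decreased signal indicating inhibition.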
VP16 counter: Gal4-VP16 reporter inhibition counter-screen; AID 2546; 310,000 tested, 3.5% active; Potency, µM (doses to about 53.6 µM), inactives show top-dose activity, negative = inhibition, hits mostly inhibitors; Drosophila S2 Gal4-VP16 UAS-luciferase, luminescence, 20 h;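 further: Gal4-VP16 expression switched on by copper sulfate through the metallothionein promoter; potency means the concentration at half of the fitted maximal effect; nearly all actives have a fitted effect of over 50% in size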
DT40 TDP1 CPT: growth inhibition of DT40 Tdp1-/-;hTDP1 cells with camptothecin (screen for TDP1 inhibitors) | chicken DT40 Tdp1-/-;hTDP1 cells + 20 nM CPT, ATP luminescence, 48 h | Potency, µM (series often up to 46.2 µM), without a hit: at the highest dose activity change, negative = growth inhibition, hits mostly inhibitors | 420,000 tested, 12% active; further: potency means the concentration at half of the fitted maximal effect; nearly all actives have a fitted effect of over 55% in size
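Chicken DT40 Tdp1-/- cells complemented with human TDP1, 400 cells/well, exposed to compounds plus 20 nM camptothecin for at least 48 h at 37 C; viability read as ATP content by CellTiter-Glo luminescence.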
DT40 TDP1 no CPT: qHTS for Inhibitors of human tyrosyl-DNA phosphodiesterase 1 (TDP1): qHTS in cells in absence of CPT. Potency, µM (doses to about 46.2 µM), for the others: at the highest dose activity change, negative = growth inhibition, hits mostly inhibitors. DT40 Tdp1-/- hTDP1 cells, no CPT, ATP luminescence, 48 h. 420,000 tested, 15% active; further: potency means the concentration at half of the fitted maximal effect; nearly all actives have a fitted effect of over 55% in size
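Chicken DT40 Tdp1-/- cells stably complemented with human TDP1 were seeded at 400 cells/well with DMSO in place of 20 nM camptothecin. After compound pinning, cells grew at least 48 hr at 37 °C; viability read by CellTiter-Glo luminescence.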
ELG1 repair inh: inhibitors of ELG1-dependent DNA repair in HEK293T cells | HEK293T ELG1-luciferase reporter, luminescence, 16 h; DNA damage induced by 5-fluorouridine | Potency, µM (titrated, usually from 46.1 µM), without a hit: top-dose activity change, negative = inhibition, actives largely listed as inhibitors | 330,000 tested, 2.3% active; further: potency means the concentration at half of the fitted maximal effect; nearly all actives have a fitted effect of over 55% in size
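Quantitative HTS, concentration-response format. 2,000 cells/well co-treated with 5-fluorouridine and compound, 16 hr in 5% CO2 at 37 °C; ONE-Glo luminescence read after 30 min.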
RORg inh: blocks mouse ROR gamma transcriptional activity; P51450; Drosophila S2 Gal4-RORgamma UAS-luciferase reporter, 20 h; Potency, µM (doses to about 53.6 µM), for the others: at the highest dose activity change, negative = inhibition, usual class: inhibitors; 310,000 tested, 5.4% active; further: potency means the concentration at half of the fitted maximal effect; nearly all actives have a fitted effect of over 60% in size
Target sequence (P51450 whole entry, looked up, the tested form may be a part): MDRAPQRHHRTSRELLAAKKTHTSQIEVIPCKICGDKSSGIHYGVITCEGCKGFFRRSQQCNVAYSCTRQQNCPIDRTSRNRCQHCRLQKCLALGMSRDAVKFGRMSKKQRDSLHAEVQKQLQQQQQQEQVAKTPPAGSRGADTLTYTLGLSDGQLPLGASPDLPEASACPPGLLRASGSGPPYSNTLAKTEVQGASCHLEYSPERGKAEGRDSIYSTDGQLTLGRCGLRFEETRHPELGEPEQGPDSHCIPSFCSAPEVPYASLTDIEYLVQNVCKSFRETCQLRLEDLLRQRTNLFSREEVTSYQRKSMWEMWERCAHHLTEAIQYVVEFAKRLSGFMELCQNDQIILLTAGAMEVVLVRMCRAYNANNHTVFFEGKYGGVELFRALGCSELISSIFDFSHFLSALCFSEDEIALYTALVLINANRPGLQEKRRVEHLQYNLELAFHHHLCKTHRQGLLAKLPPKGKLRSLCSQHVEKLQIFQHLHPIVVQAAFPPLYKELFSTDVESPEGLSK
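Schneider cells (Drosophila), stable Gal4 DBD–ROR gamma + UAS-luc; 1 hr cmpd preincubation; Cu2+ induction 700 uM final; 20 hr ambient; luminescence.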
* marks the source's active call; other numbers are inactive results; ? = inconclusive; · = not tested or not shown; [ ] = another dose, or the depositor's remark. Unless noted, the call rests on the fitted dose curve; in most records, active means well fitted curve in the direction sought with a large enough effect; inconclusive means small, poorly fitted or top-dose-only effect, or another doubt; inactive means no such curve, though single readings can be large; an effect the other way counts as inactive or inconclusive. On the % scale 0 is the no-effect control and ±100 the full control effect.

SMILES	IL1B secr inh	VP16 counter	DT40 TDP1 CPT	DT40 TDP1 no CPT	ELG1 repair inh	RORg inh
Cc1cccc(C(=O)NCC(=O)N2CCN(c3ccccn3)CC2)c1	32	·	12%	3%	0%	·
C#CC(C)OC(=O)Nc1cccc(Cl)c1 (centres undefined)	·	3%	·	·	·	?
Cc1c(C(N)=O)nnn1-c1ccc(Br)cc1	·	·	9%	-12%	·	·
O=C(O)c1ccc2c(c1)CC(c1ccccc1)OC2=O (centres undefined)	30	?	7%	-9%	25%	37%
CC(=O)c1cccc(NC(=O)c2nc3ccccc3n(C)c2=O)c1	·	·	15µM*	10µM*	·	·
CCCNc1sc(S(=O)(=O)CCC)nc1S(=O)(=O)c1ccc(C)cc1	2	7%	?	?	18%	18%
CN1C=CC(=O)[C@@H](OC(=O)Nc2ccc(Br)cc2)[C@H]1c1ccccc1Br	-7	·	?	15µM*	·	·
CCOC(=O)Cn1cc(/C=N/NC(=O)c2cc3ccccc3o2)c2ccccc21	?	7%	0%	?	?	?
Cn1cnnc1Sc1ccc(C(F)(F)F)cc1[N+](=O)[O-]	?	-8%	3%	-1%	8.2µM*	-33%
Cn1ccc2c(OCC(=O)Nc3cc(C(F)(F)F)ccc3Cl)cccc2c1=O	·	·	26µM*	15µM*	·	·
O=C(C[C@@H]1C/C=C\C[C@H](Cc2ccc(F)cc2)C(=O)OC[C@H]2CCCN2C1=O)N[C@H](CO)Cc1ccccc1	-19	·	13µM*	15µM*	?	·
Cc1ccccc1N=Nc1ccc(O)c2ncccc12	2	0.89µM*	2.6µM*	1.6µM*	?	0.63µM*
CCN(CC)CCN(Cc1cc2cc(C)cc(C)c2[nH]c1=O)C(=S)NCc1ccco1	0	?	26µM*	23µM*	-34%	3%
CCc1nnc2c(Nc3cccc(F)c3)nc3ccc(C(=O)c4ccccc4)cc3n12	·	·	6.5µM*	2.9µM*	·	·
Cc1cnc(C(=O)OC(C)C(=O)NCc2ccccc2)cn1 (centres undefined)	-3	·	13%	7%	6%	·
CC1=NN(C(=O)c2ccc(Br)cc2)C(O)(C(F)(F)OC(F)(F)F)C1 (centres undefined)	-55*	18µM*	?	?	-1%	11µM*
CCOC(=O)NC(c1ccc(C(C)C)cc1)C(Cl)(Cl)Cl (centres undefined)	0	?	0%	-9%	22%	?
CCN1C(=O)CC(SC2CC(=O)N(CC)C2=O)C1=O (centres undefined)	-2	·	3.7µM*	8.2µM*	·	·
COc1ccc(Cl)cc1-c1ccc(C(=O)O)o1	·	-3%[96.6 µM]	·	·	·	26%[96.6 µM]
COc1ccc(NC(=O)c2cccs2)cn1	-4	25%	-14%	-14%	?	42%
COc1ccc(N(C(=O)CNC(=O)c2ccco2)C(C(=O)NCC2CCCO2)c2ccc(OC)c(OC)c2)cc1 (centres undefined)	16	1%	?	-15%	-15%	-2%
COc1cc(/C=N/NC(=O)CCN2CCCCC2)ccc1O	8	1%[10 µM]	14%	-15%	8%	-18%
O=S(=O)(c1ccc(Cl)cc1)N1CN(CC2CCCO2)c2nc3ccccc3nc21 (centres undefined)	-19	6%	?	-17%	-1%	36%
O=S(=O)(Nc1ccc(-n2cnnn2)cc1)c1cccs1	7	·	-2%	-13%	?	·
O=C(Oc1c(Br)cc([N+](=O)[O-])cc1Br)c1cccnc1	0	?	18µM*	?	-30%	42%
COc1ccccc1NC(=O)CSC1=Nc2ccccc2C2=NC(CCC(=O)NCCc3ccccc3)C(=O)N12 (centres undefined)	·	·	?	23µM*	·	·
COc1ccc(NC(=O)N(C)C[C@H]2Oc3ncc(Br)cc3C(=O)N([C@H](C)CO)C[C@@H]2C)cc1	-6	·	0%	-2%	·	·
Cc1cccc(NC(=O)CSc2nc3ccccc3c(=O)n2C)c1	-71*	?	?	?	?	?
COc1cc(CC(=O)NCC2COc3ccccc3O2)cc(OC)c1OC (centres undefined)	0	8%	-11%	-7%	-3%	-27%
CSCc1cc(N(C)c2ccccc2)nc(-c2ccccn2)n1	18	3.2µM*	2.9µM*	4.6µM*	?	0.56µM*
